# A selection: hits, their analogues and other compounds. The true share with any hit is near 28%.
# CD11b adhes enh: CD11b/CD18-fibrinogen binding enhancement | P05107+P11215 | K562 CD11b/CD18 adhesion to fibrinogen, ATPlite luminescence | activation, % at 10 µM | 93,000 compounds, 0.07% hits;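 active = 10 µM primary screen giving 50% or more activity, confirmed by 40% or more on retest at that dose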
# CYP2C9 act: activators of human CYP2C9; recombinant CYP2C9, luciferin-H conversion, luminescence; active compounds read high; factor 1 = untreated enzyme, 0 = blocked; activation factor at 5 µM; 96,000 compounds, 1.4% hits;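 active = activation factor of 2 or more for CYP2C9 at a 5 µM dose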;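 note: 0 = sulfaphenazole-blocked wells and 1 = vehicle-only wells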
# Target sequence (P11712 whole entry, looked up): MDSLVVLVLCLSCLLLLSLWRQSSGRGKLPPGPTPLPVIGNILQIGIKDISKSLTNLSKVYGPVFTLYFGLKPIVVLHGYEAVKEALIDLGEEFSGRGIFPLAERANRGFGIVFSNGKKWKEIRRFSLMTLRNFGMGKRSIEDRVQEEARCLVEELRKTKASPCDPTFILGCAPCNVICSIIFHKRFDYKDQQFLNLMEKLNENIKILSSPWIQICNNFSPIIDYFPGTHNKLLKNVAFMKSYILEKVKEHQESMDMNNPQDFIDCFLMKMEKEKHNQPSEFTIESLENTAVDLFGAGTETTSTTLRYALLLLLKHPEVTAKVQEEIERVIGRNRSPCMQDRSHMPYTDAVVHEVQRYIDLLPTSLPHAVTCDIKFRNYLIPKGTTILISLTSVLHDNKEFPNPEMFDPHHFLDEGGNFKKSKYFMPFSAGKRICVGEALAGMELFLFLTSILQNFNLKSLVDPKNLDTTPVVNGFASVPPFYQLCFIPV
# CYP2C19 inhib: inhibitors of human CYP2C19 | 96,000 compounds, 21% hits | P33261 | inhibition, % at 5 µM | CYP2C19 Supersomes, luciferin-H EGE luminescence, 30 min;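 active = CYP2C19 inhibition above a set limit at 5 µM in the primary screen, cut at about 50% in these data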;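 note: plate controls were negative control wells for no effect and 2.5 mM tranylcypromine positive control for full effect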
# CYP2C19 act: cytochrome P450 2C19 (human) activation | P33261 | recombinant CYP2C19, luciferin-H EGE luminescence; active compounds read high; 0 = fully inhibited enzyme, 1 = untreated enzyme | activation factor at 5 µM | 96,000 tested, under 10 active | AID 1025;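 active = activation factor of at least 2 at 5 µM in the primary screen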;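 note: 0 = wells with 2.5 mM tranylcypromine and 1 = vehicle-only wells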
# CYP2C9 inh: inhibitors of human CYP2C9; 96,000 compounds, 20% hits; P11712; AID 777; CYP2C9 Supersomes, luciferin-H conversion, luminescence; inhibition, % at 5 µM;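 active = blocking of liver enzyme CYP2C9 beyond about 50% at 5 µM, limit read from the data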
# Mac1 fbg inh: blocks human CD11b/CD18 adhesion to fibrinogen | P05107+P11215 | inhibition, % at 10 µM | 93,000 compounds, 0.54% hits | AID 1497 | K562 CD11b/CD18 adhesion to fibrinogen, ATPlite luminescence; Mn2+ added to activate the integrin;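 active = primary inhibition of 50% or more at 10 µM, then 40% or more on retest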
# Starred values were filed as active, the others as inactive; nt = no result given.
SMILES,CD11b adhes enh,CYP2C9 act,CYP2C19 inhib,CYP2C19 act,CYP2C9 inh,Mac1 fbg inh
COc1cc2c(cc1NC(=O)CSc1nnc(Cc3cccs3)n1Cc1ccco1)oc1ccccc12,-2,0.2,58*,0.4,84*,-2
COc1ccccc1OCCOc1ccccc1/C=N/n1cnnc1,3,0.8,75*,0.3,19,9
COc1ccc(Br)cc1C1SCCN1S(C)(=O)=O (stereo not drawn),1,1,50,0.5,3,6
C/C(=N/NC(=O)c1ccc2nc[nH]c2c1)c1cccs1,0,nt,nt,nt,nt,12
CC(C)C(C(=O)Nc1nccs1)c1ccccc1 (stereo not drawn),2,0.5,68*,0.3,52*,-10
COC(=O)c1cccc(NC(=O)CN2CCN(c3ccc(OC)cc3)CC2)c1,1,0.1,65*,0.4,86*,-9
Cc1ccc(C(=O)N[C@H](C(=O)OCC(=O)NC2CCS(=O)(=O)C2)C(C)C)cc1 (stereo partly drawn),1,nt,nt,nt,nt,-4
Cc1ccc(-n2nc(C(=O)O)c3ccccc3c2=O)cc1C,-8,0.9,-12,1.1,15,-17
C/C(=N\NC(=O)CSc1nnc(C)s1)c1ccc(Cl)cc1,-6,nt,nt,nt,nt,12
O=C(c1cccc(Cl)c1Cl)N1CCN(c2ccccn2)CC1,-1,0.5,45,0.5,46,-6
O=C(Nc1nc(-c2ccccc2)cs1)C1CCCCN1S(=O)(=O)c1ccc(Cl)cc1 (stereo not drawn),-6,0.1,30,0.7,95*,9
Cn1c(=O)c2c(ncn2Cc2ccc(Cl)c(Cl)c2)n(C)c1=O,-5,0.4,92*,0.1,61*,48
Cc1ccc(Oc2ncccc2/C=N/OCc2ccc(Cl)c(Cl)c2)cc1,-1,1.2,-15,1.2,-17,-4
CCn1c(C)cc(/C=C2\SC(=O)N(CC(=O)Nc3ccc(C)c(C)c3)C2=O)c1C,nt,0.8,57*,0.4,16,nt
CCOc1ccccc1N(C(=O)Nc1ccc(Cl)cc1)C1=NC(C)CS1 (stereo not drawn),1,nt,nt,nt,nt,10
Cc1ccc(-c2nnn(CC(=O)N(Cc3ccccc3)C(C(=O)NC(C)(C)C)c3ccncc3)n2)o1 (stereo not drawn),-1,0.6,50*,0.5,44,0
CC1=C(C(=O)Nc2ccc(Cl)cc2)C(c2ccncc2)C(C#N)=C(SCC(N)=O)N1 (stereo not drawn),-2,0.4,37,0.6,65*,6
O=C(OC(C(=O)NCC1CCCO1)c1ccccn1)c1cccs1 (stereo not drawn),-5,1,21,0.8,3,7
N#C/C(=C\c1ccccc1)c1nc2ncccc2[nH]1,nt,0.3,16,0.8,66*,nt
N#Cc1ccccc1CSc1nc(N2CCCCC2)nc(N2CCCCC2)n1,-1,0.5,10,0.9,49,0
CCOC(=O)c1cc2c(s1)-c1c(C)cccc1OC2,-2,0.3,89*,0.1,72*,5
Cc1ccc(SCCC(=O)Nc2cccc(N(C)S(C)(=O)=O)c2)cc1,-2,0.2,91*,0.1,83*,-19
CCOC(=O)C1C(C)=CC(=O)CC1c1ccco1 (stereo not drawn),2,1,32,0.7,2,6
COC(=O)c1ccc(CSc2nnc(SCc3ccc(C(=O)OC)o3)s2)o1,1,0.4,34,0.7,59*,7
CCN=C1SC(CC(=O)Nc2ccc(C(F)(F)F)cc2)C(=O)N1CC (stereo not drawn),2,0.8,65*,0.4,17,-1
Cc1cccc(NC(=O)CSc2ncnc3c2oc2ccccc23)c1,4,0.4,38,0.6,63*,4
O=C(c1ccc(Cl)c(S(=O)(=O)NCc2ccco2)c1)N1CCN(c2ccc(F)cc2)CC1,-3,1,24,0.8,0,7
O=C(NC(NC1CCS(=O)(=O)C1)C(=O)c1cccs1)c1ccccc1 (stereo not drawn),-1,0.3,99*,0,69*,-17
O=C(c1csc2ccccc12)N1CCN(c2ccccn2)CC1,-3,1.2,40,0.6,-15,6
CCC(CC)c1nnc(NC(=O)c2c(-c3ccccc3)noc2C)s1,0,0.4,19,0.8,58*,1

# Assay outcomes as filed in PubChem BioAssay.
